A selection: hits, their analogues and other compounds. The true share with any hit is near 2.6%.
A3A deaminase – inhibitors of human APOBEC3A DNA deaminase; P31941; recombinant A3A, FAM/TAMRA ssDNA deamination fluorescence; inhibition, % at 20 µM; actives 0.41% (n = 330,000); AID 493011;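 active means at least 40% inhibition at 20 µM here, with at most 30% in a related deaminase screen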
A3G deaminase – blocks human APOBEC3G single-stranded DNA deamination | AID 493012 | inhibition, % at 20 µM | actives 0.28% (n = 330,000) | recombinant A3G, ssDNA deamination FAM/TAMRA fluorescence | Q9HC16;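 active means inhibition of at least 40% at 20 µM, with no more than 30% in the related APOBEC3A deaminase screen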
PABP1 MLLE inh – blocks PAM2 peptide binding to the PABP1 MLLE domain; inhibition, % at 20 µM; GST-MLLE / FITC-PAM2 fluorescence polarization; P11940; actives 0.36% (n = 360,000); AID 588489; in the data active means inhibition above about 35%, passing the limit was not always enough
eIF4H inh – inhibitors of RNA binding by human eIF4H; Q15056; eIF4H fluorescence polarization binding assay; inhibition, % at 35 µM; actives 0.94% (n = 290,000); AID 2012;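 further: calls also rest on retests at 20 µM and on dose response follow-up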
PHOSPHO1 block – PHOSPHO1 (human) inhibition | actives 1.1% (n = 290,000) | Q8TCT1 | recombinant PHOSPHO1, absorbance phosphatase assay | inhibition, % at 13.3 µM; in the data active means inhibition above about 60%
PABP FP inh – blocks human PABP binding to poly(A) RNA | P11940 | fluorescence polarization | calls only at 35 µM | actives 1% (n = 290,000) | AID 2014;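 further: calls also rest on retests at 20 µM and on dose response follow-up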
A number is an active result; i = inactive; ? = inconclusive; nt = no result given; + = active, no number; ! = not active in a repeat. Unless noted, how the calls were made is not given here.

SMILES	A3A deaminase	A3G deaminase	PABP1 MLLE inh	eIF4H inh	PHOSPHO1 block	PABP FP inh
Cc1ccc(OCC(=O)Nc2ccc(C(N)=O)cc2)cc1	i	i	i	i	i	i
Cn1c(=O)c2[nH]c(CN(Cc3ccccc3)Cc3ccccc3)nc2n(C)c1=O	i	i	i	i	i	i
CC(Sc1ccccc1)C(=O)Nc1ccc(N2CCOCC2)cc1 (stereo not given)	i	i	i	i	i	i
CC(C)n1c(-c2ccc(C(C)(C)C)cc2)n[nH]c1=S	i	i	i	i	99	i
Clc1nssc1=Nc1ccccc1	nt	nt	i	i	97	i
Cc1ccc(OCC(=O)Nc2ccc(N(C)C)cc2)cc1	i	i	i	i	80.8	i
COc1ccc(NC(=O)CCNS(=O)(=O)c2ccc(NC(C)=O)cc2)cc1Cl	i	i	i	i	i	i
CC(=O)Nc1ccc(S(=O)(=O)NNC(=S)NCc2ccco2)cc1	i	i	i	i	i	i
CCCCN1C(=O)C(O)(CC(=O)c2c(C)coc2C)c2ccccc21 (stereo not given)	i	i	i	i	i	i
Cc1nn(-c2ccccc2)c(Cl)c1/C=C1\SC(=S)NC1=O	i	i	i	i	64	i
CS(=O)(=O)c1ccc(C(=O)OCC(=O)N2CCCc3ccccc32)cc1	i	i	i	nt	nt	nt
CC(=O)Nc1c([N+](=O)[O-])cc2c3c(cccc13)CC2	nt	nt	i	nt	nt	nt
Cc1ncc([N+](=O)[O-])n1CC(=O)N/N=C/c1ccccc1F	i	i	i	i	67.7	i
CCOc1ccccc1N1CCN(C(=O)c2c(Cl)cnn2C)CC1	i	i	i	i	i	i
O=c1nc2s/c(=C\c3ccc(-c4ccccc4[N+](=O)[O-])o3)c(=O)n2nc1-c1ccccc1	nt	nt	i	i	74	i
CC(NC(=O)C(=O)NCCC1=CCCCC1)c1ccccc1 (stereo not given)	i	i	i	i	i	i
Cc1ccc(S(=O)(=O)SCCCSS(=O)(=O)c2ccc(C)cc2)cc1	nt	nt	i	nt	nt	nt
CC(C)OC(=O)c1c2nc3ccccc3nc2n2c1[nH]c(=O)c1ccccc12	i	i	nt	53	i	+
CC(=O)c1c(N2CCN(c3ccccn3)CC2)nc(=S)n(-c2ccccc2)c1C	i	i	i	?	i	+
CCn1nc([N+](=O)[O-])c2c(-c3nc4ccccc4o3)c(N)n(CCCOC)c2c1=O	i	i	i	70.1	95.9	+
CCOC(=O)C1(CC2CC2)CCN(Cc2ccc(OC)cc2F)CC1	i	i	i	89	i	i
CCCCn1c(N)c(N(CC(C)C)C(=O)c2cc(-c3ccc(OC)c(OC)c3)nc3ccccc23)c(=O)[nH]c1=O	i	i	i	nt	nt	nt
CCOC(=O)CSc1nc2c(sc(=S)n2-c2ccccc2OC)c(=O)n1Cc1ccco1	i	i	38	i	i	i
Cc1coc2c1C(=O)C(=O)c1c-2ccc2c(C)cccc12	i	i	i	78	i	+
CC/C(=N/Nc1ccc(Cl)cc1)c1cnnc(SC)n1	i	i	i	i	i	i
SMILES	A3A deaminase	A3G deaminase	PABP1 MLLE inh	eIF4H inh	PHOSPHO1 block	PABP FP inh
O=C(COC(=O)c1n[nH]c(=O)c2ccccc12)Nc1ccccc1F	i	i	i	nt	nt	nt
COc1ccc(OC)c2sc(N(CCCN(C)C)C(=O)CCS(=O)(=O)c3ccccc3)nc12	i	i	43	nt	nt	nt
Clc1ccc(N=c2ssnc2Cl)cc1	i	76	i	i	89	i
Cc1ccc(C(=O)O)cc1-c1ccc(/C=C2\SC(=O)N(CC(=O)Nc3ccccc3)C2=O)o1	i	i	i	i	i	i
O=C(COc1ccccc1)NCC(=O)N/N=C/c1ccc(Cl)cc1	i	i	i	i	i	i
CCn1c(CN2CCN(Cc3ccc(C)cc3)C(CCO)C2)nc2ccccc21 (stereo not given)	i	i	i	i	i	i
Cc1cccc(C(=O)Nc2cccc(C(=O)N3CCOCC3)c2)c1	i	i	i	i	i	i
CCOc1ccc(NC(=O)CN(C)C(=O)CSC(C)C(=O)Nc2cc(C)on2)cc1OCC (stereo not given)	i	i	i	i	i	+
CC(C)C(=O)NC(=S)Nc1c(Cl)ccc2nsnc12	i	i	i	79	i	+
Cc1ccc(OCC(O)CN2CC3(C)CC2CC(C)(C)C3)cc1 (stereo not given)	i	i	i	13	i	+
OC[C@H]1O[C@@H](n2cnc3c(Nc4ccccc4)ncnc32)[C@H](O)[C@@H]1O	i	i	i	+	i	+
Cc1[nH]n(C(N)=S)c(=O)c1N=Nc1ccc(S(=O)(=O)N2CCCC2)cc1	i	i	42	i	i	i

Bioassay records deposited in PubChem BioAssay by Sanford-Burnham Center for Chemical Genomics.
